# Records with an inconclusive call do not appear. Activity calls are given as the source filed them. How the calls were made is not given here.
# Experiment: E. coli strain growth, wild-type against H38 humanized mutant – H38 mutant GFP vs wild-type RFP, cherry-pick, dose response (AID 977627)
# Details: E. coli H38 humanized ribosome GFP strain, fluorescence, 24 h; activity: measured here: wild-type RFP strain growth, at 50 µM, stronger effect = lower value; series mostly up to 50 µM
structure (smiles),measurement,value
O=C(COC(=O)c1cccc(O)c1)Nc1ccc(Cl)cc1C(=O)c1ccccc1,activity,-8.13%
same,outcome,inactive
